Screen size: about 360,000 compounds; about 740 (0.21%) were called active. About 2% were inconclusive and are not listed. Many of the other results were omitted from the sample, so actives are more common in it than they were. Unmarked numbers belong to inactive results. Calls follow the shape of the dose curve; as a rule, active = well fitted inhibition curve with a large enough effect; inconclusive = small, poorly fitted or top-dose-only effect; inactive = no such curve, though single readings can be large or run the other way.
Tested on: Plasmodium falciparum AMA1 (3D7) - RON2 peptide interaction
Assay: qHTS for Inhibitors of AMA1-RON; Towards Development of Antimalarial Drug Lead: Primary Screen; also: nearly all actives have a fitted effect of over 45% in size;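 as to activity change, negative = inhibition: 0% = vehicle wells and -100% = peptide control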
Settings: AlphaScreen AMA1-biotinylated RON2 peptide binding; series mostly up to 58.2 µM; activity change, negative = inhibition: at the top concentration
From the text: Plasmodium, the causative agent of malaria, is one of the world's deadliest parasitic diseases. Currently there is no vaccine available and there is widespread resistance to common anti-malarial drugs. This warrants novel, alternative approaches for developing improved therapy. During infection, one such essential interaction is between two parasite proteins, the apical membrane antigen1 (AMA1) that is translocated onto the merozoite surface and the rhoptry neck protein 2 (RON2), which is transferred to the red blood cells (RBC) membrane during invasion (Besteiro et.al., 2009). Recently, the Miller lab has shown that the interaction between AMA1 and RON2 is essential for junction formation of the parasite with the host cell (Srinivasan et.al., 2011). The binding of the RON2 peptide to the hydrophobic pocket in AMA triggers the formation of the moving junction which provides a firm anchor for the parasite to pull itself into the RBC using its actin-myosin motor; an irreversible step that commits the parasite for invasion. Only one AMA1 and RON2 genes exists in Plasmodium and there are no alternate pathways. Moreover, the region corresponding to RON2 peptide is conserved in all P. falciparum isolates for which sequences are available. The key residues in the AMA1 hydrophobic pocket that binds RON2 are also conserved and indicate a functional constraint governing this essential step in invasion since a short RON2 peptide (RON2L) corresponding to the binding region on AMA1 is sufficient to compete with the native RON2 protein and inhibits invasion (Tonkin et.al, 2011). Therefore, developing small molecule inhibitors of this interaction offers a promising target opening a new arena for anti-malarial therapeutics drug design.
In collaboration with the Miller lab, a quantitative High Throughput Screen using the AlphScreen technology was developed using a recombinant his-tagged AMA1 and a biotinylated RON2 peptide. This fluorescent screen was assayed against the NIH Molecular Libraries Small Molecule Repository (MLSMR). Inhibition of this protein-protein interaction is the desired outcome of this assay. However, due the limitations of this AlphaScreen assay, a large number of artifacts were observed. An AlphaScreen counterscreen was run to identify the true inhibitors, triage compound activity, and weed out false positives.
NIH Chemical Genomics Center [NCGC]
NIH Molecular Libraries Probe Centers Network [MLPCN]
Assay Submitter (PI): Louis Miller, National Institute of Allergy and Infectious Disease (NIAID)
Two microliters of his-tagged AMA1 3D7 allele protein (final concentration 25 nM) was dispensed into a 1,536-well assay plate. Small molecules and positive control peptides were pin-transferred (23 nL or 46 nL) via Kalypsys pin-tool equipped with a 1,536-pin array, resulting in final compound and peptide concentration ranges of 91.5 nM - 57.2 µM, and 15.6 nM - 2.00 µM, respectively. Unlabeled RON2 peptide or R1 peptide ([…]) that specifically binds the 3D7 AMA1 was used as a positive control that inhibited the binding of RON2L to AMA1. After 15 minutes incubation, 1 uL of biotinylated RON2 peptide (final concentration 25 nM) or buffer were dispensed and the assay plate was incubated for an additional 30 minutes at room temperature and protected from light. This was followed by an addition of 1 uL mixture of donor and acceptor beads (10 ug/mL final concentrations for each). The plates were incubated for 30 min at room temperature and read using the EnVision(R) plate reader (PerkinElmer). Maximum inhibition response was normalized to the positive control signal while no inhibition response was normalized to the DMSO treated wells.
Potency is read from the fitted curve at half-maximal effect.

| SMILES | activity change, negative = inhibition [%] | Potency |
| --- | --- | --- |
| O=C(c1ccc(Br)o1)N(c1ccccn1)C1CCCCC1 | -23.6 | – |
| O=C1CC(=O)Nc2cc(S(=O)(=O)N3CCN(c4cccc(C(F)(F)F)c4)CC3)ccc2N1 | -7.36 | – |
| COc1cc(Cl)c(C)cc1NC(=O)CSc1nnc(CN2CCCC2)o1 | 75.1 | – |
| COC(=O)c1ccc(NC(=O)CSc2nncc3ccc(OC)c(OC)c23)cc1 | -13.1 | – |
| CC(=O)c1ccc(S(=O)(=O)NC2CC(=O)N(c3ccc4c(c3)OCCO4)C2)cc1 (stereo not drawn) | 5.8 | – |
| O=C1CCC/C=C\C[C@@H](CC(=O)N(CCO)Cc2ccccc2)C(=O)NCCO1 | 13.1 | – |
| CCC(=C/c1sc2ccc3ccccc3c2[n+]1C)/C=C1\Sc2ccc3ccccc3c2N1C | – | 35.5 µM (active) |
| Cc1cc(O)c(C(=O)/C=C/c2c(F)c(F)c(F)c(F)c2F)c(=O)o1 | 61.5 | – |
| CCOc1cc(C(=O)N(Cc2ccccc2)c2ccc(C)cc2)ccc1OCC(=O)N1CCOCC1 | 6.38 | – |
| CC(C)(C)c1nnc(N/N=C/c2ccc(O)cc2)n(N)c1=O | 46.9 | – |
| CCCCC(O)C1=C[N+](=O)CC=C1 (stereo not drawn) | 0 | – |
| Nc1ccc2nc3c(=O)[nH]c(=S)[nH]c3nc2c1 | – | 1.41 µM (active) |
| CCOCCCN(C)C1CCN(C(=O)c2oc3ccccc3c2NC(=O)COc2cccc(C)c2)CC1 | -11.2 | – |
| CCCOc1cc(C)c(S(=O)(=O)n2nnc3ccccc32)cc1C | 7.11 | – |
| COc1cc(C(=O)NNC(=O)CN2C(=O)NC3(CCCC3)C2=O)cc(OC)c1OC | 23.7 | – |
| Cc1cccc(CSc2nc3c(c(=O)n2C)SCC3)c1 | -14.7 | – |
| O=S(=O)(c1ccc(Br)cc1)c1nc(-c2ccccc2)oc1NCc1cccnc1 | -2.21 | – |
| CC(C)CCNC(=O)Cn1c(=O)oc2cc(S(=O)(=O)N3CC(C)CC(C)C3)ccc21 (stereo not drawn) | 13.5 | – |
| COc1ccc(CN2CCC(c3nc4ccc(Cl)cc4[nH]3)CC2)cc1 | -0.0124 | – |
| CC(Sc1nnnn1C1CCCCC1)C(=O)O (stereo not drawn) | 25.4 | – |
| C=CCNc1nc(N)c(C(=C(C#N)C#N)c2ccccc2)s1 | 19.2 | – |
| Cc1ncoc1C(=O)NCCC(c1ccccc1)c1ccccc1 | -4.05 | – |
| CCCCN(C(=O)CSCc1ccc(C)cc1)c1c(N)n(Cc2ccccc2)c(=O)[nH]c1=O | -24.8 | – |
| O=C(O)CCCN1C(=O)c2ccccc2Sc2ncccc21 | -0.796 | – |

| SMILES | activity change, negative = inhibition [%] | Potency |
| --- | --- | --- |
| COCCCNC(=O)c1c(F)c(F)c(F)c(F)c1F | 2.58 | – |
| Cc1ccc(C(C(=O)NC2CCCCC2)N(C(=O)c2csnn2)C2CC2)o1 (stereo not drawn) | -4.5 | – |
| COc1ccc(C2CC(c3ccc(C)cc3)Nc3nc(N)nn32)cc1 (stereo not drawn) | – | 3.16 µM (active) |
| Cc1ccc(-c2nn(C(C)(C)C)c3ncnc(N)c23)cc1 | 1.93 | – |
| O=C(Nc1ccccc1-c1nnn(CC(=O)N2CCCc3ccccc32)n1)c1cccc(Cl)c1 | -16.6 | – |
| O=C(Nc1ccc(N2CCN(C(=O)c3cccs3)CC2)cc1)c1cccnc1Cl | -6.85 | – |
| CCNC(=O)N1CCNC(=O)C1CC(=O)Nc1ccc(C(=O)OCC)cc1 (stereo not drawn) | 12.7 | – |
| Cc1ccc(CN2CC(C(=O)N3CCN(S(=O)(=O)c4ccccc4)CC3)CC2=O)cc1 (stereo not drawn) | 2.11 | – |
| CCc1c(C)[nH]c(=S)c(C#N)c1C | 22.4 | – |
| CCCCCOC(=O)C1=C(C)Nc2nnnn2C1c1ccc(OC)c(OC)c1OC (stereo not drawn) | -11.7 | – |
| O=C(CSc1nnc(-c2cccs2)n1Cc1ccccc1)N1CCc2ccccc2C1 | -1.23 | – |
| O=C(OCC#CCSc1nnc(-c2ccncc2)o1)c1sc2ccccc2c1Cl | 2.03 | – |
| COC(=O)c1ccc2ccccc2c1OC1OC(CO)C(O)C(O)C1NC(C)=O (stereo not drawn) | 6.75 | – |
| Oc1cc(O)c2c(c1)OC(c1ccc(O)c(O)c1)C(O)C2 (stereo not drawn) | -11.9 | – |
| CCOC(=O)CC(SP1(=S)OCC2(CCCCO2)C(C2CCCCO2)O1)C(=O)OCC (stereo not drawn) | 11.3 | – |
| CCOC(=O)C1CCCN(C(=O)c2ccc(CS(=O)(=O)c3ccc(Br)cc3)o2)C1 (stereo not drawn) | -3.02 | – |
| O=C(Nc1cccc(S(=O)(=O)NC2=NCCC2)c1)C1CCCCC1 | 16.3 | – |
| COc1ccc(CNC(=O)c2ccc(NS(=O)(=O)c3ccc4[nH]c(=O)[nH]c4c3)cc2)cc1OC | -5.23 | – |
| CC(C)(C)OC(=O)N1CCC(C(=O)Nc2cccc(C(=O)NCCc3ccccc3)c2)CC1 | 8.21 | – |
| COc1ccc(C)cc1S(=O)(=O)Nc1cccc(Cl)c1Cl | 3.36 | – |
| CN(c1ccccc1)S(=O)(=O)c1ccc2[nH]c(=O)[nH]c2c1 | 0.947 | – |
| CC(C)CC(=O)N1CCN(Cc2cccc(Cl)c2)CC1 | -21.8 | – |
| O=C(CC[C@H]1O[C@@H](n2ccc(=O)[nH]c2=O)[C@H](O)[C@@H]1O)N[C@H](Cc1ccccc1)C(=O)NCCCN1CCCC1=O | 0 | – |
| COc1ccccc1CN1CCN(C(=O)Cc2ccccc2)CC1 | -9.03 | – |

Reference: PubChem BioAssay AID720542 (National Center for Advancing Translational Sciences (NCATS), 2013)
